Drawing on PubChem BioAssay, this text covers z-score and composite z-score for 4 molecules.

Assay [1] in a line: optical density shifts of acrAB sulA E. coli – strain DRC41, OD650, 48 h, E. coli filamentation inducer project, primary screen (AID 1152).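 Also: E. coli MC1000 strain DRC41 lacking acrAB efflux pump and sulA.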 The note with it: higher = more signal, called active from +8 up or from −8 down.
Assay [2] in a line: probe aLefty1 binding on compound microarray – biochemical, small-molecule microarray, 635/667 nm fluorescence, primary screen (AID 1153).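 Also: score merges spot fluorescence with signal-to-noise ratio from the scanned slide images.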 The note with it: higher = more signal.
Assay [3] can be described thus: plasmodial surface anion channel blockers, osmotic lysis – cell-based, P. falciparum Indochina, OD700, 1 h, primary screen (AID 1154). The note with it: P. falciparum Indochina infected RBC osmotic lysis, higher = more signal, called active from +8 up or from −8 down.
Assay [4] can be described thus: plasmodial surface anion channel blockers, osmotic lysis – cell-based, P. falciparum Indochina, OD700, 2 h, primary screen (AID 1155).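 Also: lysis reports solute entry through the parasite surface anion channel PSAC.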 The settings on record: P. falciparum Indochina infected erythrocytes, higher = more signal, called active from +8 up or from −8 down.
Assay [5] in a line: changes in parasitized red cell lysis, either direction – P. falciparum Indochina, OD700, 3 h, PSAC antagonist project, primary screen (AID 1156). The note with it: P. falciparum-infected erythrocytes, osmotic lysis, higher = more signal, called active from +8 up or from −8 down.
Assay [6] is described as follows: plasmodial surface anion channel blockers, osmotic lysis – cell-based, P. falciparum Indochina, OD700, 18 h, primary screen (AID 1157). The note with it: P. falciparum Indochina infected erythrocytes, osmotic lysis OD700, 18 h; higher = more signal, called active from +8 up or from −8 down.
Assay [7] is described as follows: S6 kinase pathway phospho-S6 level changes – cell-based, A549, cytoblot, luminescence, serum-stimulated, primary screen (AID 1158).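 Also: serum-stimulated A549 lung adenocarcinoma cells; signal is phosphorylated S6 detected by cytoblot immunostaining with HRP secondary.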 The settings on record: 5 h, higher = more signal.
In assay [8] the target is NADPH oxidase 2 (Homo sapiens) (UniProt P04839). The assay is described as follows: compounds shifting NOX2 Amplex Red fluorescence – cell-based, HEK293-NOX2, PMA-stimulated, NOX inhibitor project, primary screen (AID 1159). Also: test concentration not given here. The settings on record: 45 min, higher = more signal, called active from +8 up or from −8 down.
Chain of NADPH oxidase 2 (Homo sapiens) (P04839 whole entry, looked up): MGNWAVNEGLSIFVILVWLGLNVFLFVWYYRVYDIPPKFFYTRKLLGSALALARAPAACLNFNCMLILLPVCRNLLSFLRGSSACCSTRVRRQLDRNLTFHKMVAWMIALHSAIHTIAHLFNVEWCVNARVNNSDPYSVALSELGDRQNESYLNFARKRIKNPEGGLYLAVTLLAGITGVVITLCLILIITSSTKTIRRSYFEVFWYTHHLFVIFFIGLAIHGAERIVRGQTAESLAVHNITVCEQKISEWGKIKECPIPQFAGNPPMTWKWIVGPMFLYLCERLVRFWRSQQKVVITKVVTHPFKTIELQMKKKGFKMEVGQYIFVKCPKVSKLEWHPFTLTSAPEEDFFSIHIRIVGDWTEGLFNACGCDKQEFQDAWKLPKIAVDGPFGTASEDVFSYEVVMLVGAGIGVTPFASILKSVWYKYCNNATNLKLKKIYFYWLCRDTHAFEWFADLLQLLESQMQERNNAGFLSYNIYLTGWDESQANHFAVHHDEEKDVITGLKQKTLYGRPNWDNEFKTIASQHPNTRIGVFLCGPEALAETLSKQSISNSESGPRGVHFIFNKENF
The target in assay [9] is NADPH oxidase 4 (Homo sapiens) (UniProt Q9NPH5). The assay is described as follows: compounds shifting NOX4 Amplex Red fluorescence – cell-based, HEK293-NOX4, tetracycline-induced, NOX inhibitor project, primary screen (AID 1160). The settings on record: HEK293-NOX4, Amplex Red H2O2 fluorescence, 45 min; higher = more signal, called active from +8 up or from −8 down.
Chain of NADPH oxidase 4 (Homo sapiens) (Q9NPH5 whole entry, looked up): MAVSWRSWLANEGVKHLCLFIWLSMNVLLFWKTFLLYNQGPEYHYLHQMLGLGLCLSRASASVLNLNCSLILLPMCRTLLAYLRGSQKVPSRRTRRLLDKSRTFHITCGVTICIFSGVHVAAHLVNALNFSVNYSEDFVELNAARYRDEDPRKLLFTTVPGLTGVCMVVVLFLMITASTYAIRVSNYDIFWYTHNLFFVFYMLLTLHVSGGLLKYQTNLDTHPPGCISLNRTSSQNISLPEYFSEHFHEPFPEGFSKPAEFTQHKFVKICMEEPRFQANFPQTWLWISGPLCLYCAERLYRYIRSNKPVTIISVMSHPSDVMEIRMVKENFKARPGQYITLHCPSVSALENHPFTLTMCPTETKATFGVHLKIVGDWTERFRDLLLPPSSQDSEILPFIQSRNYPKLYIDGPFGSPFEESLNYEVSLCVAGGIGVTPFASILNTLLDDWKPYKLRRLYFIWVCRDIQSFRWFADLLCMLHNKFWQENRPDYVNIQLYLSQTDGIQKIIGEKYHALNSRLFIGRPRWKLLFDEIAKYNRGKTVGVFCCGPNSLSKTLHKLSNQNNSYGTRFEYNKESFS
Assay [10] addresses NADPH oxidase 5 (Homo sapiens) (UniProt Q96PH1). The assay is described as follows: compounds shifting NOX5 Amplex Red fluorescence – cell-based, HEK293-NOX5, NOX inhibitor project, primary screen (AID 1161). The note with it: HEK293-NOX5, ionomycin, 45 min, higher = more signal.
Assay [11] can be described thus: compound effects on lung adenocarcinoma cell viability – A549, calcein-AM fluorescence, 48 h, basal, profiling panel (AID 1162). Also: test concentration not given here. The settings on record: higher = more signal.
Assay [12] in a line: compound effects on differentiated 3T3-L1 adipocyte viability – cell-based, 3T3-L1 adipocytes, calcein-AM fluorescence, 48 h, basal, profiling panel (AID 1163). Also: test concentration not given here. The settings on record: 3T3-L1 adipocytes viability, higher = more signal.
A short description of assay [13]: compound effects on hepatocellular carcinoma cell viability – HepG2, calcein-AM fluorescence, 48 h, basal, profiling panel (AID 1164). Also: test concentration not given here. The settings on record: higher = more signal.
Assay [14] in a line: compound effects on multiple myeloma cell viability – MM1S, calcein-AM fluorescence, 48 h, basal, profiling panel (AID 1165).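 Also: viability of MM1S multiple myeloma cells under basal unstimulated conditions; test concentration not given here.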 The settings on record: higher = more signal.
Assay [15] is described as follows: calcein-AM signal in unstimulated myeloma cells – cell-based, calcein-AM fluorescence, 48 h, PK04 Diversity Set, profiling panel (AID 1166).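 Also: cells grown under basal conditions without added stimulus; test concentration not given here.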 The note with it: RPMI8226 myeloma viability, higher = more signal.
A short description of assay [16]: JC-1 mitochondrial signal, unstimulated HepG2 cells – cell-based, JC-1 fluorescence, 24 h, 100 nL compound, profiling panel (AID 1167). Also: test concentration not given here. The note with it: HepG2 mitochondrial potential, higher = more signal.
A short description of assay [17]: JC-1 mitochondrial signal, unstimulated adipocytes – cell-based, JC-1 fluorescence, 3T3-L1 adipocytes, 24 h, 100 nL compound, profiling panel (AID 1168). Also: test concentration not given here. The note with it: JC-1 mitochondrial fluorescence, higher = more signal, called active from +8 up or from −8 down.
The nature of assay [18]: JC-1 mitochondrial signal, unstimulated myeloma cells – cell-based, JC-1 fluorescence, RPMI8226, 24 h, 100 nL compound, profiling panel (AID 1169). Also: test concentration not given here. The note with it: JC-1 mitochondrial potential fluorescence, higher = more signal.
Assay [19] is described as follows: JC-1 mitochondrial signal, unstimulated MM1S myeloma – cell-based, JC-1 fluorescence, 24 h, 100 nL compound, profiling panel (AID 1170). Also: test concentration not given here. The note with it: MM1S mitochondrial potential, higher = more signal.
Assay [20] is described as follows: resazurin metabolic signal in A549 cells – cell-based, resazurin fluorescence, 24 h, PK04 Diversity Set, profiling panel (AID 1171). Also: test concentration not given here. The settings on record: A549 viability, higher = more signal, called active from +8 up or from −8 down. (Alamar Blue is a resazurin reagent that responds to reducing activity.)

Active and inactive are the calls of the source.

Chain of NADPH oxidase 5 (Homo sapiens) (Q96PH1 whole entry, looked up): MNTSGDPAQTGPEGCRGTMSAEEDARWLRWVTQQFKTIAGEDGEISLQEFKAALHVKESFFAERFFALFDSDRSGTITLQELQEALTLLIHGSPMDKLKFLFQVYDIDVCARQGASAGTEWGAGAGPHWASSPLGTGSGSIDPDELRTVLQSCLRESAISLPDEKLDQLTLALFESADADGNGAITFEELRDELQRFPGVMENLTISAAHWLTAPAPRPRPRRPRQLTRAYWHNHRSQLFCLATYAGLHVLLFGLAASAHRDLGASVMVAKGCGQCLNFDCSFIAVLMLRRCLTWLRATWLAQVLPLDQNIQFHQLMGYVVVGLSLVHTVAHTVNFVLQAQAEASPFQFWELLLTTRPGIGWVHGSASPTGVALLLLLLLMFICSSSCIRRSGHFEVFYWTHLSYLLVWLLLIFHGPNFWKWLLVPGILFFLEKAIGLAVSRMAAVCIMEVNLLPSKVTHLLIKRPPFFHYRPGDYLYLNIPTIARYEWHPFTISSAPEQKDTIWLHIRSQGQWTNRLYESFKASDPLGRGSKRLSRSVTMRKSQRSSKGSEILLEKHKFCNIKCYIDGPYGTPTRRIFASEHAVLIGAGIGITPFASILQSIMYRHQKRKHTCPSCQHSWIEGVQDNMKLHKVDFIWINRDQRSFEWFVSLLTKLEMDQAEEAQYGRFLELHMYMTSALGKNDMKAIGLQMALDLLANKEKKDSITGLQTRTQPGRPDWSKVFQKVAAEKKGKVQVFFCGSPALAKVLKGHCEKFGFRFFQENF

With `CCOC(=O)[C@H](Cc1ccccc1)NC(=O)CCC1CC(OC(=O)NCc2ccc3c(c2)OCO3)CC2(CCCC(COC(=O)NCCc3ccccc3OC)O2)O1` (stereo not given in full), the z-score was -0.567 (inactive) in assay [1]; 1.3 (inactive) in assay [3]; 0.627 (inactive) in assay [4]; -0.451 (inactive) in assay [5]; 0.222 (inactive) in [6]; -0.254 in assay [7]. In addition, the z-score was 0.799 (inactive) in assay [8]; -1.05 (inactive) in assay [9]; 1.28 in [10]; -1.24 in [11]; -0.399 in [12]; -0.519 in assay [13]. Besides, the z-score was -0.271 in [14]; -0.502 in [15]; -0.778 in [16]; -0.877 (inactive) in assay [17]; 0.444 in assay [18]; 0.00939 in [19]. Besides, in [20], the z-score was 0.124 (inactive). This molecule also gave a composite z-score in assay [2] of -0.0547.
Regarding `CCOC(=O)[C@H](Cc1ccccc1)NC(=O)CCC1CC(OC(=O)NCc2cccc3ccccc23)CC2(CCCC(COC(=O)NCc3cccc(C(F)(F)F)c3)O2)O1` (stereo not given in full), the z-score was 0.263 (inactive) in [1]; 18.5 (active) in [3]; 2.83 (inactive) in assay [4]; 0.654 (inactive) in assay [5]; 0.493 (inactive) in [6]; -0.283 in assay [7]. The z-score in assay [8] was 0.402 (inactive); in assay [9], 0.0385 (inactive); in assay [10], -0.162; in [11] it was 1.84; in assay [12], -0.244; in [13] it was 1.14. The z-score in assay [14] is -0.709; in assay [15] it was 0.607; in [16] it was 3.94; in assay [17], 0.918 (inactive); in assay [18] it was -0.284; in [19], -0.868. Also, the z-score in assay [20] was -0.106 (inactive). In assay [2], this molecule returned a composite z-score of -0.0984.
For the molecule `C[C@@H](c1ccccc1)N1C(=O)[C@H]2[C@H]3[C@H](O)[C@H](O)CC(=NO[C@@H]4O[C@H](CO)[C@@H](O)[C@H](O)[C@H]4O)[C@@H]3CC[C@H]2C1=O`, the z-score was 0.387 (inactive) in [1]; -0.091 (inactive) in assay [3]; -0.076 (inactive) in assay [4]; -0.698 (inactive) in [5]; -0.137 (inactive) in assay [6]; -0.689 in assay [7]. Besides, the z-score was -0.119 (inactive) in assay [8]; 0.552 (inactive) in assay [9]; 0.0309 in assay [10]; -0.57 in [11]; 0.698 in assay [12]; -0.943 in assay [13]. Besides, the z-score in assay [14] was 0.21; in [15], -0.253; in [16], -0.688; in assay [17], 0.418 (inactive); in assay [18], -0.206; in assay [19], -0.189. The z-score in [20] is -0.644 (inactive). The composite z-score in [2] is -0.0272.
With `COC(=O)C1=C(C)N(Cc2ccccc2)[C@]23O[C@](C(=O)OC)(C(=O)N2[C@@H]1c1ccccc1)C(C(=O)OC)=C3C(=O)OC`, the z-score in assay [1] is 0.214 (inactive); in [3] it was 2.05 (inactive); in assay [4] it was -0.468 (inactive); in [5], 0.323 (inactive); in assay [6] it was -1.52 (inactive); in assay [7], 2.22. For the same molecule, the z-score in [8] is 0.826 (inactive); in assay [9], 0.109 (inactive); in assay [10], 2.03; in [11] it was -0.321; in assay [12], 1.48; in assay [13] it was 0.0331. In addition, the z-score is -1.45 in assay [14]; -3.2 in assay [15]; 0.483 in [16]; 0.725 (inactive) in assay [17]; -0.256 in [18]; -0.239 in assay [19]. Also, the z-score in assay [20] is -0.645 (inactive). Besides, in assay [2], the composite z-score amounted to 0.0774.
